The list is not random: actives were taken first. Their share in the collection is about 11%.
IMPase Li cell: cell-permeable IMPase inhibitors with lithium potentiation; CHO-M1 cells, IP1 TR-FRET (IP-One), carbachol + lithium; Potency, µM (top dose mostly 59.4 µM), most hits filed as inhibitors; 210,000 compounds, 0.35% hits; AID 1457;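 note: IP1 builds up when IMPase is blocked and the TR-FRET signal falls; nearly all actives have a fitted effect of over 50% in size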
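IP1 accumulation measured by competitive TR-FRET in lysed CHO-M1 cells after 30 min compound exposure at 37C, with a small lithium addition to potentiate weak responses. Hill-equation AC50 from ratio and donor-channel data.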
PNC assembly inh: blocks assembly of the perinucleolar compartment | PC3M PTB-GFP, PNC prevalence imaging, 16 h; stronger effect = lower value | activity change (PNC), negative = inhibition, % at 10 µM | 140,000 compounds, 3.1% hits | AID 2417;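 active = readout at or below -70, meaning at least 70% loss of cells showing the perinucleolar compartment, a nuclear body marking cancer cells; inconclusive = readout between -30 and a set limit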
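PC3M cells stably expressing PTB-GFP, 750–1000 cells/well, treated 16 h at 37 °C with compound (23 nl of library stock), in duplicate. After paraformaldehyde fixation and Hoechst stain, imaged at 20x; PNC prevalence scored by image analysis.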
HPGD block: inhibitors of human 15-hydroxyprostaglandin dehydrogenase (HPGD); P15428; purified HPGD, NADH fluorescence kinetic, PGE2 substrate; Potency, µM, actives largely listed as inhibitors; 150,000 compounds, 4.3% hits; AID 894; active = well fitted inhibition curve with a large enough effect, not every such curve was filed as active; inconclusive = small, poorly fitted or top-dose-only effect, or another doubt; inactive = no such curve, though single readings can be large or run the other way
Target sequence (P15428 whole entry, looked up): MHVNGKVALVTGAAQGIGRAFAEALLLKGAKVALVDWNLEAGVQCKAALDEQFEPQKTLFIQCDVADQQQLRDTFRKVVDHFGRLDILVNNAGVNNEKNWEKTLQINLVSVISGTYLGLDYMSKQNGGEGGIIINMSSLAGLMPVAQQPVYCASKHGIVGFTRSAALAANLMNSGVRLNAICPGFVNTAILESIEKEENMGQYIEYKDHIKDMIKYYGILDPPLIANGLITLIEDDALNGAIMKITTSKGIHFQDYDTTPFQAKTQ
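20 nM HPGD preincubated 15 min at room temperature with compound in 50 mM Tris-HCl pH 8, 0.01% Tween 20. Started with 1 mM NAD+ and 30 uM prostaglandin E2; NADH fluorescence (360/450 nm) read 5 times over 30-s intervals, last minus first.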
ALDH1A1 inh: inhibitors of human aldehyde dehydrogenase 1A1. P00352. Purified ALDH1A1, NADH fluorescence, propionaldehyde substrate. Potency, µM (top dose mostly 75.3 µM), most hits filed as inhibitors. 220,000 compounds, 7.3% hits. AID 1030; active = well fitted inhibition curve with a large enough effect, not every such curve was filed as active; inconclusive = small, poorly fitted or top-dose-only effect, or another doubt; inactive = no such curve, though single readings can be large or run the other way
Target sequence (P00352 whole entry, looked up): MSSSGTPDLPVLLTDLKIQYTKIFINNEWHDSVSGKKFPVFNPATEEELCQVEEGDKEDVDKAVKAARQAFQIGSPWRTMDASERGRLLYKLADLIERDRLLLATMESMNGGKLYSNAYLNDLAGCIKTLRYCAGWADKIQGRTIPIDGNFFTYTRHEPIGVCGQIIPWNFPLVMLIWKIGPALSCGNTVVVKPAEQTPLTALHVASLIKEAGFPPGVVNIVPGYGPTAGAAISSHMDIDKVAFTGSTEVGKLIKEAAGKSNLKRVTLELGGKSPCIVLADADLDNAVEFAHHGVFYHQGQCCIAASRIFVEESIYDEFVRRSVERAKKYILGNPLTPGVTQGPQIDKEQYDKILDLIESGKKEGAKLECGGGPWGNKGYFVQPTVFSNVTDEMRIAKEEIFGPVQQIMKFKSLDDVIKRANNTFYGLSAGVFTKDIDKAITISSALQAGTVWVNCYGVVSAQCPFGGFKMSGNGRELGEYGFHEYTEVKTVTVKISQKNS
IMPase inh: cell-permeable inhibitors of inositol monophosphatase (IMPase); P97697; CHO-M1 cells, IP1 accumulation, HTRF TR-FRET ratio; inhibition (IP1 accumulation), % at 46.1 µM; 120,000 tested, under 10 active; active = well fitted curve in the direction sought with a large enough effect in the signal ratio, not every such curve was filed as active; inconclusive = small, poorly fitted or top-dose-only effect, or a change in a side signal; inactive = no such curve, though single readings can be large or run the other way; the % refers to the signal ratio;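 note: cells stimulated with carbachol in lithium chloride buffer; higher means more IMPase inhibition seen as more IP1 and lower FRET ratio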
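CHO-M1 cells (CHO stably expressing M1 receptor), compound up to 46 uM final, stimulated with carbachol (50 uM as added) in buffer with 50mM LiCl, pH 7.4, 30 min at 37C. Cytosolic IP1 read by TR-FRET; AC50 from Hill fits.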
12-hLO inh: inhibitors of human 12-lipoxygenase (ALOX12). purified 12-hLO, xylenol orange hydroperoxide absorbance. Potency, µM (top dose mostly 57.1 µM), usual class: inhibitors. 150,000 compounds, 0.12% hits; note: nearly all actives have a fitted effect of over 55% in size
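Purified human 12hLO (150 nM), preincubated 15 min with compound, then 40 uM arachidonic acid for 30 min, room temperature, Hepes pH 7.0 with 0.01% Triton X-100. Hydroperoxide detected by ferrous iron/xylenol orange; 573/405 nm absorbance ratio gives reaction progress.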
Hits are given with their value; . = inactive; ? = inconclusive; / = no result given; [ ] = dose if it differs, or a comment. Unless noted, calls come from the whole dose curve; as a rule, active = well fitted curve in the direction sought with a large enough effect; inconclusive = small, poorly fitted or top-dose-only effect, or another doubt; inactive = no such curve, though single readings can be large; an effect the other way counts as inactive or inconclusive.

SMILES | IMPase Li cell | PNC assembly inh | HPGD block | ALDH1A1 inh | IMPase inh | 12-hLO inh
Cc1ccc(N2C(=O)[C@@H]3[C@H](C2=O)[C@H]2C=CC=NN2[C@@H]3C(=O)Nc2ccccc2)cc1 | / | / | / | 25.1µM | / | /
CN1CCc2c(sc3c2C(=O)NC(c2cn(Cc4ccccc4)c4ccccc24)N3)C1 (configuration not stated) | . | -103 | ? | ? | . | .
COc1ccc(N(CC(=O)Nc2ccc(C)cn2)S(=O)(=O)c2c(C)noc2C)cc1 | . | -80 | . | . | . | .
C[C@@H](C(=O)NCc1ccc(S(C)(=O)=O)cc1)[C@H]1C[C@]1(C)[C@H](NC(=O)OCc1ccccc1)c1ccccc1 | . | . | . | 6.31µM | / | .
CCN1CCN(CCCNC(=O)c2cn(CCOC)c(=O)c3c2c2ccccc2n3C)CC1 | . | -101 | ? | ? | . | .
O=C(Nc1ccccn1)c1cc(-n2cnnc2)ccc1Cl | . | . | . | . | . | .
O=C(NCc1cccnc1)/C(=C/c1ccc(-c2ccc(Cl)cc2)o1)S(=O)(=O)c1ccccc1 | . | . | ? | ? | . | .
CC(C)C(=O)OCc1cn(-c2ccc(Cl)c(Cl)c2)nn1 | . | / | / | ? | / | /
O=C(NC1CCCCCC1)C(=S)NCCc1ccccc1 | . | / | / | 11µM | / | /
COC(=O)c1ccc2nc(C)cc(Nc3cccc(Cl)c3C)c2c1 | / | / | / | / | . | /
COc1ccccc1NC(=O)C1=C(C)Nc2nnnn2C1c1cccc(C)c1 (configuration not stated) | . | . | ? | 14.1µM | . | .
COC(=O)c1sc(=S)n(Cc2ccccc2)c1C | / | / | / | 8.91µM | / | /
c1cnc(N2CCSCC2)nc1 | . | -91 | . | . | . | .
COc1ccc(/C=C/C(=O)Nc2ccc(Cl)c(Cl)c2)cc1 | / | / | / | / | . | /
CCOC(=O)Cc1csc(NC(=O)CCS(=O)(=O)Cc2ccccc2)n1 | . | . | . | 20µM | . | .
CC1(C)O[C@@H]2O[C@H]([C@H](O)CO/N=C3/[C@H]4O[C@@H]4[C@@H](O)[C@H]4[C@H]3CCn3c(=O)n(-c5ccccc5)c(=O)n34)[C@@H](O)[C@@H]2O1 | / | / | / | .[13.5 µM] | / | /
CCC(C)(C)n1nnnc1C(C(C)C)N(CCN1CCOCC1)Cc1cc2cccc(C)c2[nH]c1=O (configuration not stated) | . | . | . | ? | . | .
COc1ccc(C2=NO[C@@H]3C(=O)N(c4cccc(C)c4C)C(=O)[C@H]23)cc1OC | . | . | . | . | . | .
COc1cc(/C=C(\C#N)C(=O)N2CCOCC2)cc(Br)c1O | . | ? | 25µM | ? | / | .
Cc1ccc(CN2C(=O)CCC2C(=O)NCCN(CC(C)C)CC(C)C)cc1 (configuration not stated) | . | . | . | 22µM | . | .
O=C(CCc1ccccc1)NNC(=S)NC(=O)c1ccc(Cl)cc1 | . | ? | . | 11.2µM | . | .
COc1ccc(C=O)c(OC)c1 | . | / | / | ? | / | /
Cc1sc2nc(SCC(=O)NCc3ccco3)n(C)c(=O)c2c1C | . | . | . | . | . | .
CN(CCC#N)C(=O)COC(=O)c1ccc(Cl)c(S(=O)(=O)N(C)c2ccccc2)c1 | . | / | / | . | / | /
CS(=O)(=O)Nc1cccc(-c2cc(NCc3ccccc3)ncn2)c1 | . | / | / | ? | / | /
SMILES | IMPase Li cell | PNC assembly inh | HPGD block | ALDH1A1 inh | IMPase inh | 12-hLO inh
COc1ccc(NCc2nc3ccccc3n2CCOc2ccccc2)cc1 | . | ? | . | . | . | .
CC(C)C[C@@H](NC(=O)OCC1c2ccccc2-c2ccccc21)C(=O)O | . | / | . | 12.6µM | . | .
CN(C)c1cc(-c2cccc(NS(C)(=O)=O)c2)ncn1 | . | / | / | ? | / | /
COc1cc(CNc2ccc3c(c2)CCC3)cc(OC)c1O | . | . | . | 20µM | . | .
COc1cccc(C2C(C(=O)c3cc4cccc(OC)c4o3)=C(O)C(=O)N2c2cc(C)on2)c1OC (configuration not stated) | 10µM | . | . | ? | ? | .
S=C(Nc1cccc(Cl)c1)Nc1cccc2cnccc12 | . | . | ? | 3.2µM | . | .
COCCNC(=O)CN(C(=O)Cn1nnc2ccccc21)c1ccc(C)c(F)c1 | . | -118.8 | . | . | . | .
O=C1Nc2ccc(I)cc2/C1=C/c1cc(Br)c(O)c(Br)c1 | . | / | 3.5µM | . | . | .
COC(=O)c1ccc(/C=C/C(=O)c2cccc(OC)c2)cc1 | . | ? | . | . | / | .
CN(C)C(=O)c1ccc(-c2ccc3ncnc(N(C)Cc4ccco4)c3c2)cc1 | . | / | / | ? | / | /
O=C(Nc1ccc(N2CCOCC2)c(Cl)c1)c1ccc(Br)o1 | . | . | 25.1µM | 25.1µM | . | .
COc1cccc([C@@H]2Oc3ccc(OC)cc3/C(=N/OC[C@@H](O)COCc3ccco3)[C@@H]2O)c1 | / | / | / | .[13.5 µM] | / | /
c1ccc(SCCOCCn2cncn2)cc1 | . | ? | . | 28.2µM | . | .
Cc1ccc(NC(=O)Cn2c(-c3ccc4c(c3)OCO4)cn(-c3ccccc3)c2=O)cc1 | / | / | / | / | . | /
Cc1cnc(CNc2nc(-c3ccc(N(C)C)cc3)nc3ccccc23)cn1 | . | / | . | . | / | .
CCOC(=O)C1(CC)NC(c2ccco2)C2C(=O)N(c3ccc(C)cc3)C(=O)C21 (configuration not stated) | . | . | . | 14.1µM | . | .
Cc1cccc(CNc2ccnc(-c3ccc(N(C)C)cc3)n2)c1 | . | / | ? | ? | / | ?
Cc1ccc(C(=O)CCNc2ccc(F)c(Cl)c2)o1 | . | . | . | 14.1µM | . | .
C[N+](C)(CC#Cc1ccccc1)CC(=O)c1ccc(Cl)cc1 | . | -90 | . | . | / | .
Cc1cc(C)c2cc(CN(CCO)Cc3nnnn3Cc3ccc(F)cc3)c(=O)[nH]c2c1 | . | . | . | 13µM | . | .
COC(=O)[C@@]1(Cc2ccccc2)[C@H]2c3cc(C(=O)N4CCCC4)n(Cc4ccccn4)c3C[C@H]2CN1C(=O)c1ccccc1 | . | / | . | . | / | .
COc1ccc(N=c2ssnc2Cl)cc1 | . | . | 2.82µM | 1.78µM | . | ?
C=C(C#N)C(=O)OCC | . | / | . | 8.9µM | / | .
Cc1c(C(=O)NCc2ccccc2)oc2ccc(S(=O)(=O)N3CCCC3)cc12 | . | . | . | ? | . | .
COc1cc(/C=N/NC(=O)c2nonc2C)ccc1O | . | / | / | . | / | /
C=C/C(C)=C/[C@]1(C)SC(=O)C(C)=C1O | / | / | / | / | . | .
CCOc1ccc(-n2cnnn2)cc1S(=O)(=O)Nc1c(C)cccc1C | . | ? | 14.1µM | . | . | .
COc1ccc(CCCC(=O)Nc2ccccc2F)cc1 | . | . | . | . | / | .
COc1ccc(NC(=O)CSc2ccccn2)cc1 | . | . | 25µM | . | ? | .
O=C1CSC(=Nc2ccccc2)N1Cc1ccccc1 | . | / | / | . | / | /
